Source: PubChem BioAssay (Tox21)
A number with no mark means an inactive call. Results filed as inconclusive are left out. Where a call stands in place of a potency, no number is given. Calls of active or inactive are those of the source. Unless noted, calls come from the whole dose curve; as a rule, active = well fitted curve in the direction sought with a large enough effect in the repeat runs; inconclusive = weak or mixed curves; inactive = no such curve, though single readings can be large; an effect the other way counts as inactive or inconclusive.

Key:
[1] = qHTS assay for small molecules that induce genotoxicity in human embryonic kidney cells expressing luciferase-tagged ATAD5 (AID 651632); note: nearly all actives have a fitted effect of over 15% in size
Outline: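 HEK293T cells carrying luciferase-tagged ATAD5 were given compound or DMSO vehicle and incubated 16 hr at 37C, 5% CO2. Luciferase activity was read after 30 min at room temperature with Amplite; a rise signals genotoxic stress.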

[2] = qHTS assay for small molecules that induce genotoxicity in human embryonic kidney cells expressing luciferase-tagged ATAD5 - cell viability (AID 651634; calls by dose curve; note: nearly all actives have a fitted effect of over 25% in size; note: potency is the fitted concentration of half-maximal effect)
Outline: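 HEK293T cells carrying luciferase-tagged ATAD5, 2,000 cells/well, exposed to compound for 15.5 hr at 37C. Viability read as live-cell protease activity by CellTiter-Fluor fluorescence after 30 min at 37C.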

[3] = qHTS assay for small molecule disruptors of the mitochondrial membrane potential - cell viability (AID 720634; calls by dose curve; note: nearly all actives have a fitted effect of over 20% in size; note: potency is the fitted concentration of half-maximal effect)
Outline: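 HepG2 cells, 2,000 per well, attached overnight, then treated 1 hr at 37 C, 5% CO2. Viability read as ATP by CellTiter-Glo luminescence after 30 min at room temperature. Read in the same wells as the m-MPI membrane-potential dye assay.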

[4] = qHTS assay to test for compound auto fluorescence at 590 nm (red) in HepG2 cells (AID 720674)
Outline: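 Seeding: 2,000 HepG2 cells/well, MEM/10% FBS, overnight 37 C. Dosing: compound vs DMSO. Incubation: 1 hr, 37 C, 5% CO2. Read: fluorescence 540 ex/590 em, Rose Bengal sodium as red reference.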

[5] = qHTS assay to test for compound auto fluorescence at 535 nm (green) in HepG2 cells (AID 720675)
[6] = qHTS assay to test for compound auto fluorescence at 460 nm (blue) in HEK293 cells (AID 720678)
Outline: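 Intrinsic compound fluorescence is recorded in live HEK293 cultures after overnight incubation at 37C, 5% CO2, using excitation 405 nm and emission 460 nm. Values are referenced to triamterene.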

[7] = qHTS assay to test for compound auto fluorescence at 590 nm (red) in HEK293 cells (AID 720679)
Outline: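 Red autofluorescence, HEK293 cells: 2,000 cells/well; attach 4-5 hr 37C; add 23 nL cpd or DMSO; incubate o/n 37C 5% CO2; read Ex540/Em590; Rose Bengal sodium reference.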

[8] = qHTS assay to test for compound auto fluorescence at 535 nm (green) in HEK293 cells (AID 720680)
[9] = qHTS assay to test for compound auto fluorescence at 460 nm (blue) in HEK293 cell free culture (AID 720681)
Outline: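 Compounds were added to cell-free DMEM with 10% FBS and fluorescence read directly. The blue channel used 405 nm excitation and 460 nm emission, with triamterene as the reference fluorophore.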

[10] = qHTS assay to test for compound auto fluorescence at 535 nm (green) in HEK293 cell free culture (AID 720682)
Outline: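 Measurement is a direct plate read of green fluorescence (485 nm in, 535 nm out) after compound addition to serum-supplemented DMEM lacking cells, with fluorescein used to express intensities.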

[11] = qHTS assay to test for compound auto fluorescence at 590 nm (red) in HEK293 cell free culture (AID 720683)
Outline: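 Cell-free wells of DMEM with 10% FBS received compound, and intrinsic fluorescence was read at excitation/emission 540/590 nm. Values expressed as equivalence to Rose Bengal sodium.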

[12] = qHTS assay to test for compound auto fluorescence at 590 nm (red) in HepG2 cell free culture (AID 720684)
Outline: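 Compounds are added to culture medium (MEM, 10% FBS) lacking cells, then fluorescence is read at excitation 540 nm, emission 590 nm, with Rose Bengal sodium as the equivalency standard.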

[13] = qHTS assay to test for compound auto fluorescence at 460 nm (blue) in HepG2 cell free culture (AID 720685)
Outline: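 Compound (23 nL) or DMSO pinned into cell-free MEM with 10% FBS; blue fluorescence read at 405/460 nm excitation/emission, expressed as auto-fluorescence equivalency to triamterene.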

[14] = qHTS assay to test for compound auto fluorescence at 460 nm (blue) in HepG2 cells (AID 720687)
Outline: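 HepG2 cells in MEM with 10% FBS, attached overnight at 37 C, were exposed to compound or DMSO for 1 hr at 37 C, 5% CO2. Blue fluorescence was read at 405/460 nm, with triamterene as reference fluorophore.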

[15] = qHTS assay for small molecule agonists of the p53 signaling pathway - cell viability (AID 651633; calls by dose curve; note: nearly all actives have a fitted effect of over 30% in size; note: potency is the fitted concentration of half-maximal effect)
Outline: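 p53RE-bla cells were treated with compound for 16 hours at 37 C. Cytotoxicity was then measured as CellTiter-Glo luminescence after 30 min at room temperature.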

[16] = qHTS assay to test for compound auto fluorescence at 535 nm (green) in HepG2 cell free culture (AID 720686)
[17] = qHTS assay for small molecule disruptors of the mitochondrial membrane potential (AID 720635); note: potency is the fitted concentration of half-maximal effect
Outline: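 HepG2 cells exposed to compound 1 hr at 37C, then Mito-MPS dye 30 min. Ratio read of aggregate (540/590 nm) versus monomer (490/535 nm) fluorescence.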

[18] = molecular target: Glucocorticoid receptor (Homo sapiens) (UniProt P04150); test: qHTS assay to identify small molecule agonists of the glucocorticoid receptor (GR) signaling pathway (AID 720691; active = well fitted activation curve with a large enough effect in the signal ratio in the repeat runs, not every such curve was filed as active; the % refers to the signal ratio); conditions: GR-bla HeLa, beta-lactamase reporter ratio, 18 h; activation: at 62.4 µM (top of the series)
Sequence of Glucocorticoid receptor (Homo sapiens) (P04150 whole entry, looked up): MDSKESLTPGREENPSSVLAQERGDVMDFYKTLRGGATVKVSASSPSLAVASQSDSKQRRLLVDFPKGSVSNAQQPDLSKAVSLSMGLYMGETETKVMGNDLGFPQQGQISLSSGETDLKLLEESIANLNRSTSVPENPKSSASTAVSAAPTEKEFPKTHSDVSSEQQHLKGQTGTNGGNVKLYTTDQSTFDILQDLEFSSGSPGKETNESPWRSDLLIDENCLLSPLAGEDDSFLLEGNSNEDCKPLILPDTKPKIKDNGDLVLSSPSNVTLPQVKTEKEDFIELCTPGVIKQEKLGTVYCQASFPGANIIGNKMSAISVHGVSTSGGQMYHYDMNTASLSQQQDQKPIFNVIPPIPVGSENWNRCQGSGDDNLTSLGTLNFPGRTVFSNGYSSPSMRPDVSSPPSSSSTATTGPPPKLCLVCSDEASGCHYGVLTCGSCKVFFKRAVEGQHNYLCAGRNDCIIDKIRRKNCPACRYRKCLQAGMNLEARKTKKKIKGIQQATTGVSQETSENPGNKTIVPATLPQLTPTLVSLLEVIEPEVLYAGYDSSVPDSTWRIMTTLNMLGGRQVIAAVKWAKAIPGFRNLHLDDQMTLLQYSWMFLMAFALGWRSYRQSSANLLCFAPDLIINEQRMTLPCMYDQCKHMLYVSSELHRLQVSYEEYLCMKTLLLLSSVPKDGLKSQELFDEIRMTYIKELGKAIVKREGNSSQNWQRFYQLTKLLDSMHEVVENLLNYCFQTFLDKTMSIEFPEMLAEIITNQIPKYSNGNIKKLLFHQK
Outline: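 GR-bla HeLa cells carrying a GRE-driven beta-lactamase reporter, exposed to compounds for 18 h at 37 C. Reporter activation read as fluorescence after 2 h with LiveBLAzer B/G FRET substrate at room temperature.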

[19] = molecular target: Glucocorticoid receptor (Homo sapiens) (UniProt P04150); test: qHTS assay to identify small molecule antagonists of the glucocorticoid receptor (GR) signaling pathway (AID 720692; active = well fitted inhibition curve with a large enough effect in the signal ratio in the repeat runs, not every such curve was filed as active; the % refers to the signal ratio)
Outline: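 GR-bla HeLa cells carrying a GRE-driven beta-lactamase reporter received compound after 4 h plating, then dexamethasone (5 nM final). After 18 h at 37C, the FRET substrate was loaded for 2 h at room temperature and fluorescence read.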

## O=S(=O)(NS(=O)(=O)C(F)(F)F)C(F)(F)F
[1]
  Potency: inactive
[2]
  Potency: inactive
[3]
  Potency: inactive
[4]
  outcome: inactive
[5]
  Potency: inactive
[6]
  Potency: inactive
[7]
  outcome: inactive
[8]
  outcome: inactive
[9]
  Potency: inactive
[10]
  outcome: inactive
[11]
  outcome: inactive
[12]
  outcome: inactive
[13]
  Potency: inactive
[14]
  Potency: inactive

## COP(=O)(OC)O/C(=C\Cl)c1cc(Cl)c(Cl)cc1Cl
[1]
  Potency: inactive
[15]
  Potency: inactive
[3]
  Potency: inactive
[5]
  Potency: inactive
[6]
  Potency: inactive
[7]
  outcome: inactive
[9]
  Potency: inactive
[10]
  outcome: inactive
[11]
  outcome: inactive
[12]
  outcome: inactive
[16]
  Potency: inactive
[14]
  Potency: inactive

## CC(C)C(Br)C(=O)NC(N)=O (stereo unspecified)
[1]
  Potency: inactive
[15]
  Potency: inactive
[4]
  outcome: inactive
[5]
  Potency: inactive
[6]
  Potency: inactive
[7]
  outcome: inactive
[8]
  outcome: inactive
[9]
  Potency: inactive
[10]
  outcome: inactive
[11]
  outcome: inactive
[12]
  outcome: inactive
[13]
  Potency: inactive
[14]
  Potency: inactive

## Cc1ccc2cc3c(ccc4ccccc43)c3c2c1CC3
[1]
  Potency: inactive
[2]
  Potency: inactive
[17]
  Potency: 12.2 µM (active)
[4]
  outcome: inactive
[5]
  Potency: inactive
[6]
  Potency: inactive
[7]
  outcome: inactive
[8]
  outcome: inactive
[9]
  Potency: inactive
[12]
  outcome: inactive
[16]
  Potency: inactive
[14]
  Potency: inactive
[18]
  Potency: inactive
[19]
  Potency: inactive

## c1ccc(Nc2ccc(Nc3ccccc3)cc2)cc1
[1]
  Potency: inactive
[2]
  Potency: inactive
[3]
  Potency: 24.2 µM (active)
[17]
  Potency: 8.6 µM (active)
[4]
  outcome: inactive
[5]
  Potency: inactive
[6]
  Potency: inactive
[7]
  outcome: inactive
[8]
  outcome: inactive
[9]
  Potency: inactive
[10]
  outcome: inactive
[11]
  outcome: inactive
[12]
  outcome: inactive
[13]
  Potency: inactive
[16]
  Potency: inactive
[14]
  Potency: inactive
[18]
  Potency: inactive

## ClC(Cl)C(Cl)(Cl)Cl
[1]
  Potency: inactive
[2]
  Potency: inactive
[3]
  Potency: inactive
[5]
  Potency: inactive
[6]
  Potency: inactive
[7]
  outcome: inactive
[8]
  outcome: inactive
[9]
  Potency: inactive
[11]
  outcome: inactive
[12]
  outcome: inactive
[16]
  Potency: inactive
[14]
  Potency: inactive
[18]
  Potency: inactive
[19]
  Potency: inactive

## Oc1cc(Cl)c(Cl)c(Cl)c1Cl
[1]
  Potency: inactive
[2]
  Potency: inactive
[4]
  outcome: inactive
[5]
  Potency: inactive
[6]
  Potency: inactive
[7]
  outcome: inactive
[8]
  outcome: inactive
[9]
  Potency: inactive
[10]
  outcome: inactive
[11]
  outcome: inactive
[12]
  outcome: inactive
[13]
  Potency: inactive
[16]
  Potency: inactive
[14]
  Potency: inactive

## C[C@]12C/C(=C/O)C(=O)C[C@@H]1CC[C@@H]1[C@@H]2CC[C@@]2(C)[C@H]1CC[C@]2(C)O
[1]
  Potency: inactive
[15]
  Potency: 49 µM (active)
[3]
  Potency: inactive
[5]
  Potency: inactive
[6]
  Potency: inactive
[7]
  outcome: inactive
[8]
  outcome: inactive
[9]
  Potency: inactive
[11]
  outcome: inactive
[12]
  outcome: inactive
[16]
  Potency: inactive
[14]
  Potency: inactive
[18]
  Potency: inactive

## O=C(O)[C@H](O)[C@@H](O)C(=O)O
[1]
  Potency: inactive
[2]
  Potency: inactive
[3]
  Potency: inactive
[4]
  outcome: inactive
[5]
  Potency: inactive
[6]
  Potency: inactive
[8]
  outcome: inactive
[9]
  Potency: inactive
[12]
  outcome: inactive
[13]
  Potency: inactive
[16]
  Potency: inactive
[14]
  Potency: inactive

## O=[N+]([O-])c1cccc2cccc([N+](=O)[O-])c12
[1]
  Potency: inactive
[15]
  Potency: inactive
[17]
  Potency: 9.73 µM (active)
[4]
  outcome: inactive
[5]
  Potency: inactive
[6]
  Potency: inactive
[7]
  outcome: inactive
[9]
  Potency: inactive
[10]
  outcome: inactive
[12]
  outcome: inactive
[13]
  Potency: inactive
[16]
  Potency: inactive
[14]
  Potency: inactive
[18]
  Potency: inactive

## CN(C)CCc1c[nH]c2ccccc12
[1]
  Potency: inactive
[2]
  Potency: inactive
[3]
  Potency: inactive
[17]
  Potency: inactive
[4]
  outcome: inactive
[5]
  Potency: inactive
[6]
  Potency: inactive
[7]
  outcome: inactive
[8]
  outcome: inactive
[9]
  Potency: inactive
[10]
  outcome: inactive
[11]
  outcome: inactive
[12]
  outcome: inactive
[13]
  Potency: inactive
[16]
  Potency: inactive
[14]
  Potency: inactive
[18]
  Potency: inactive
[19]
  Potency: inactive

## Cc1ccc(C)c2ccccc12
[1]
  Potency: inactive
[2]
  Potency: inactive
[3]
  Potency: inactive
[17]
  Potency: inactive
[4]
  outcome: inactive
[5]
  Potency: inactive
[6]
  Potency: inactive
[7]
  outcome: inactive
[8]
  outcome: inactive
[9]
  Potency: inactive
[11]
  outcome: inactive
[12]
  outcome: inactive
[13]
  Potency: inactive
[16]
  Potency: inactive
[14]
  Potency: inactive

## CCN1CCC2(CC1)COc1cc3c(cc12)N(C(=O)c1ccc(-c2ccc(-c4nnc(C)o4)cc2C)cc1)CC3
[1]
  Potency: inactive
[2]
  Potency: 56.4 µM (active)
[17]
  Potency: 7.96 µM (active)
[5]
  Potency: inactive
[6]
  Potency: inactive
[7]
  outcome: inactive
[8]
  outcome: inactive
[9]
  Potency: inactive
[10]
  outcome: inactive
[11]
  outcome: inactive
[12]
  outcome: inactive
[13]
  Potency: inactive
[16]
  Potency: inactive
[14]
  Potency: inactive

## CCOP(=O)(Sc1ccccc1)Sc1ccccc1
[1]
  Potency: inactive
[2]
  Potency: inactive
[3]
  Potency: inactive
[5]
  Potency: inactive
[6]
  Potency: inactive
[8]
  outcome: inactive
[9]
  Potency: inactive
[11]
  outcome: inactive
[12]
  outcome: inactive
[13]
  Potency: inactive
[16]
  Potency: inactive
[14]
  Potency: inactive
[18]
  Potency: inactive
[19]
  Potency: inactive

## N#CC(C#N)=NNc1cccc(Cl)c1
[1]
  Potency: inactive
[2]
  Potency: 7.7 µM (active)
[3]
  Potency: inactive
[17]
  Potency: 0.109 µM (active)
[4]
  outcome: inactive
[5]
  Potency: inactive
[6]
  Potency: inactive
[9]
  Potency: inactive
[10]
  outcome: inactive
[11]
  outcome: inactive
[12]
  outcome: inactive
[13]
  Potency: inactive
[16]
  Potency: inactive
[14]
  Potency: inactive

## CCC[CH2][Sn]([CH2]CCC)([CH2]CCC)[CH2]CCC
[1]
  Potency: inactive
[2]
  Potency: 19.3 µM (active)
[4]
  outcome: inactive
[5]
  Potency: inactive
[6]
  Potency: inactive
[7]
  outcome: inactive
[8]
  outcome: inactive
[9]
  Potency: inactive
[10]
  outcome: inactive
[12]
  outcome: inactive
[13]
  Potency: inactive
[16]
  Potency: inactive
[14]
  Potency: inactive

## COP(=S)(NC(C)C)Oc1ccc(C)cc1[N+](=O)[O-] (stereo unspecified)
[1]
  Potency: inactive
[15]
  Potency: inactive
[3]
  Potency: inactive
[4]
  outcome: inactive
[5]
  Potency: inactive
[6]
  Potency: inactive
[8]
  outcome: inactive
[9]
  Potency: inactive
[12]
  outcome: inactive
[14]
  Potency: inactive
[18]
  Potency: inactive
